{"source": "the supplement of paper PMC6555819"}
{"test_system": "PPARg homodimer (NR concentration 180 nM)", "assay": "PBM binding z-score (relative to random genomic background probes); higher = stronger binding; sequences stand for … in GC…GCGATTGACAGCGTAGAATGAAGG", "how_it_was_run": "(§1)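 Ligand-free nuclear receptor dimers were applied to custom Agilent 4×180K protein-binding microarrays whose double-stranded probes carried direct-repeat seeds, single-nucleotide variants, half-site ablations and random human genomic background sequences in 34-nt variable regions. Incubation lasted 1 h. Binding z-scores were computed against the random background probes from regression-normalized fluorescence.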"}
{"sequence": "ATCGAAAGGTCGACGAGGTGAATATACACCGTTT", "PBM binding z-score": 2.04}
{"sequence": "CGTCCTAGGTCAAGGTCAGTGAAAGAGACTCGAA", "PBM binding z-score": 3.52}
{"sequence": "CTCGAAAGGTCGTGCTCAGGTGAGCATACCAAAC", "PBM binding z-score": 3.06}
{"sequence": "ATCGAAAGGTCGAAGGTGAGTATACCCACCCGAA", "PBM binding z-score": 1.04}
{"sequence": "CCGGCTGGGGCAGAAAGGTTACCATACCATCCGG", "PBM binding z-score": 0.44}
{"sequence": "AGAATGAGGTTATTAAGACCAGGGAATTGCGGTC", "PBM binding z-score": 0.709}
{"sequence": "ATCGAACGGTCGAAGGTGAGTATACCCACCCGAA", "PBM binding z-score": -0.177}
{"sequence": "CATACAGGGTCAGCTAGGCAAGAGTAGGGACGGC", "PBM binding z-score": 1.62}
{"sequence": "AGAATGAGGTTAAGATCAGGGAAACAGAATACAT", "PBM binding z-score": 0.847}
{"sequence": "ACAGACAGGTGAGGGAAGGTAACTCAGCTGGACG", "PBM binding z-score": -0.102}
{"sequence": "GCTAGTTGGTCAGTAGAAGGTCACACACCGGTCG", "PBM binding z-score": 2.88}
{"sequence": "CCAGACAGGTGAGAAGGCAACTCAGCCTCGATTA", "PBM binding z-score": 0.166}
{"sequence": "ATCTCTAGGTAAAGTTCCGTGAAAGATCGATAGA", "PBM binding z-score": 0.653}
{"sequence": "TCTAGTTGGTCACGGAGGTCACGCACGACGGGTA", "PBM binding z-score": 3.23}
{"sequence": "TTACCATGGTGAAAGGTCGTTGATGCACGCCTTG", "PBM binding z-score": 0.983}
{"sequence": "CGAACTAGGTCATTGACAGGACATTGAATAGTAA", "PBM binding z-score": 1.29}
{"sequence": "GGAACGAGGGCAAGTAGATAGCAGAGTTTGATGG", "PBM binding z-score": -0.0596}
{"sequence": "AGAACGAGGGCACGCTGAGTTGATCGCAGAGTAG", "PBM binding z-score": -0.239}
{"sequence": "CATCCAGGGTCAGCTAGGCCAGAGTAGGGACGGC", "PBM binding z-score": 1.54}
{"sequence": "CCGAGTAGGTTATGGGGAATTCAGGCAACGGTGA", "PBM binding z-score": 1.64}
{"sequence": "ACTCGGAGGACAAAGGTCGGAGCTACGCCAGTGA", "PBM binding z-score": 0.786}
{"sequence": "GGAACGAGGGCAAAGTTGACAGCATCTGTCGACG", "PBM binding z-score": 0.924}
{"sequence": "TCTTGTTGATCAAGCAGGTTAAGAAAGCCTGAGT", "PBM binding z-score": 0.2}
{"sequence": "CCGAGTAGGTTATGGGGCCTTCAGGCAACGGTGA", "PBM binding z-score": 0.629}
{"sequence": "TCTCGGAGGACGCGAAAGGTCAGAGCTCGACATC", "PBM binding z-score": 2.2}
{"sequence": "TAGCCTAGGTCAGATTGGGCCAGTATACGCTATA", "PBM binding z-score": 0.692}
{"sequence": "GATATTAGTTGAAAGGGCAACCGAATGATTCTCG", "PBM binding z-score": 2.21}
{"sequence": "GGAACGAGGGCAAGCTGATAGCAGAGTTTGATGG", "PBM binding z-score": -0.391}
{"sequence": "CCGACTGGGGCACGGTTACCATAACGCACAGCCA", "PBM binding z-score": 0.044}
{"sequence": "GCAGACAGGTGGAACGCAGGTAACTCAGGGTGGC", "PBM binding z-score": -0.728}
{"sequence": "AGAATGAGGCTATACGTAGATCAGGGAAGAAAGT", "PBM binding z-score": -0.215}
{"sequence": "CCAGACAGGTGAGAAGGTACCTCAGCCTCGATTA", "PBM binding z-score": 0.408}
{"sequence": "GCTAGCAGGCCATTTGCGTCACTCAATGACGGGC", "PBM binding z-score": -1.08}
{"sequence": "ATCGAAAGTTCGACGAGGTGAGTATACACCGTTT", "PBM binding z-score": 0.996}
{"sequence": "CCTCAGAGGACAACAGGAGGTCAGAGCTGCCAGA", "PBM binding z-score": 1.69}
{"sequence": "CGTCAAAGTTCAACTAAGGTAACGTACAGCACGC", "PBM binding z-score": 3.88}
{"sequence": "GAAACAGGGTCAAGGCCAGAGTACGCGTATTGAT", "PBM binding z-score": 2.18}
{"sequence": "GCTTGTAGATCAAGGTTAAGAACGACTAAGCTAA", "PBM binding z-score": 0.356}
{"sequence": "TCTTGTAGATCAAAGGTTAAGAATGCCGAAGCCT", "PBM binding z-score": 1.27}
{"sequence": "GCTTGTAGTTCAAGGTTAAGAAAGACTAAGCTAA", "PBM binding z-score": 0.358}
{"test_system": "PXR:RXRa (NR concentration 270 nM, RXRa partner concentration 90 nM)", "assay": "PBM binding z-score (relative to random genomic background probes); higher = stronger binding; sequences stand for … in GC…GCGATTGACAGCGTAGAATGAAGG", "how_it_was_run": "as §1"}
{"sequence": "ATCGAAAGGTCGACGAGGTGAATATACACCGTTT", "PBM binding z-score": 3.88}
{"sequence": "CGTCCTAGGTCAAGGTCAGTGAAAGAGACTCGAA", "PBM binding z-score": 3.4}
{"sequence": "CTCGAAAGGTCGTGCTCAGGTGAGCATACCAAAC", "PBM binding z-score": 3.43}
{"sequence": "ATCGAAAGGTCGAAGGTGAGTATACCCACCCGAA", "PBM binding z-score": 2.96}
{"sequence": "CCGGCTGGGGCAGAAAGGTTACCATACCATCCGG", "PBM binding z-score": 0.704}
{"sequence": "AGAATGAGGTTATTAAGACCAGGGAATTGCGGTC", "PBM binding z-score": 1.02}
{"sequence": "ATCGAACGGTCGAAGGTGAGTATACCCACCCGAA", "PBM binding z-score": -0.254}
{"sequence": "CATACAGGGTCAGCTAGGCAAGAGTAGGGACGGC", "PBM binding z-score": 1.97}
{"sequence": "AGAATGAGGTTAAGATCAGGGAAACAGAATACAT", "PBM binding z-score": 1.38}
{"sequence": "ACAGACAGGTGAGGGAAGGTAACTCAGCTGGACG", "PBM binding z-score": -0.00447}
{"sequence": "GCTAGTTGGTCAGTAGAAGGTCACACACCGGTCG", "PBM binding z-score": 3.18}
{"sequence": "CCAGACAGGTGAGAAGGCAACTCAGCCTCGATTA", "PBM binding z-score": -0.0948}
{"sequence": "ATCTCTAGGTAAAGTTCCGTGAAAGATCGATAGA", "PBM binding z-score": 0.0557}
{"sequence": "TCTAGTTGGTCACGGAGGTCACGCACGACGGGTA", "PBM binding z-score": 4.93}
{"sequence": "TTACCATGGTGAAAGGTCGTTGATGCACGCCTTG", "PBM binding z-score": 2.74}
{"sequence": "CGAACTAGGTCATTGACAGGACATTGAATAGTAA", "PBM binding z-score": 2.35}
{"sequence": "GGAACGAGGGCAAGTAGATAGCAGAGTTTGATGG", "PBM binding z-score": 0.344}
{"sequence": "AGAACGAGGGCACGCTGAGTTGATCGCAGAGTAG", "PBM binding z-score": 1.53}
{"sequence": "CATCCAGGGTCAGCTAGGCCAGAGTAGGGACGGC", "PBM binding z-score": 2.31}
{"sequence": "CCGAGTAGGTTATGGGGAATTCAGGCAACGGTGA", "PBM binding z-score": 0.204}
{"sequence": "ACTCGGAGGACAAAGGTCGGAGCTACGCCAGTGA", "PBM binding z-score": 1.29}
{"sequence": "GGAACGAGGGCAAAGTTGACAGCATCTGTCGACG", "PBM binding z-score": 1.91}
{"sequence": "TCTTGTTGATCAAGCAGGTTAAGAAAGCCTGAGT", "PBM binding z-score": 0.29}
{"sequence": "CCGAGTAGGTTATGGGGCCTTCAGGCAACGGTGA", "PBM binding z-score": -0.268}
{"sequence": "TCTCGGAGGACGCGAAAGGTCAGAGCTCGACATC", "PBM binding z-score": 3.7}
{"sequence": "TAGCCTAGGTCAGATTGGGCCAGTATACGCTATA", "PBM binding z-score": 0.48}
{"sequence": "GATATTAGTTGAAAGGGCAACCGAATGATTCTCG", "PBM binding z-score": 0.994}
{"sequence": "GGAACGAGGGCAAGCTGATAGCAGAGTTTGATGG", "PBM binding z-score": 0.149}
{"sequence": "CCGACTGGGGCACGGTTACCATAACGCACAGCCA", "PBM binding z-score": -0.353}
{"sequence": "GCAGACAGGTGGAACGCAGGTAACTCAGGGTGGC", "PBM binding z-score": -0.719}
{"sequence": "AGAATGAGGCTATACGTAGATCAGGGAAGAAAGT", "PBM binding z-score": -0.274}
{"sequence": "CCAGACAGGTGAGAAGGTACCTCAGCCTCGATTA", "PBM binding z-score": -0.434}
{"sequence": "GCTAGCAGGCCATTTGCGTCACTCAATGACGGGC", "PBM binding z-score": -0.562}
{"sequence": "ATCGAAAGTTCGACGAGGTGAGTATACACCGTTT", "PBM binding z-score": 1.42}
{"sequence": "CCTCAGAGGACAACAGGAGGTCAGAGCTGCCAGA", "PBM binding z-score": 2.04}
{"sequence": "CGTCAAAGTTCAACTAAGGTAACGTACAGCACGC", "PBM binding z-score": 5.9}
{"sequence": "GAAACAGGGTCAAGGCCAGAGTACGCGTATTGAT", "PBM binding z-score": 4.41}
{"sequence": "GCTTGTAGATCAAGGTTAAGAACGACTAAGCTAA", "PBM binding z-score": 0.364}
{"sequence": "TCTTGTAGATCAAAGGTTAAGAATGCCGAAGCCT", "PBM binding z-score": 1.95}
{"sequence": "GCTTGTAGTTCAAGGTTAAGAAAGACTAAGCTAA", "PBM binding z-score": 1.71}
